Measured values: the supplement of paper PMC11732987, “Enantioselective OTUD7B fragment discovery through chemoproteomics screening and high-throughput optimisation” (Communications Chemistry, 2025)
A number with no mark means an inactive call.

What follows are compounds tested against EIF3F (UniProt O00303) (assay: log2 ratio of Biotin-Ahx-Ub-VS probe labelling (fragment/DMSO); higher = less target engagement (more negative = stronger competition), active = hit call of the paper (q ≤ 0.05, log2 ratio ≤ -1)). Details: compound concentration: 200 uM; treatment time: 3 h.
How it was run: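 HEK293T lysate, 495 µg per sample in Tris/CHAPS/IGEPAL buffer with protease inhibitors, was treated in triplicate with fragment at 200 µM or vehicle for 3 h and then with Biotin-Ahx-Ub-VS at 0.5 µM final for 1 h. Labelled DUBs were NeutrAvidin-enriched, digested with LysC and trypsin, and run by diaPASEF LC-MS/MS. Spectronaut label-free quantities were global-median-normalised, and values are average log2 fragment/vehicle ratios by unpaired t-test on proteins with ≥2 unique peptides.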

Chain of EIF3F (O00303 whole entry, the tested form may be a part): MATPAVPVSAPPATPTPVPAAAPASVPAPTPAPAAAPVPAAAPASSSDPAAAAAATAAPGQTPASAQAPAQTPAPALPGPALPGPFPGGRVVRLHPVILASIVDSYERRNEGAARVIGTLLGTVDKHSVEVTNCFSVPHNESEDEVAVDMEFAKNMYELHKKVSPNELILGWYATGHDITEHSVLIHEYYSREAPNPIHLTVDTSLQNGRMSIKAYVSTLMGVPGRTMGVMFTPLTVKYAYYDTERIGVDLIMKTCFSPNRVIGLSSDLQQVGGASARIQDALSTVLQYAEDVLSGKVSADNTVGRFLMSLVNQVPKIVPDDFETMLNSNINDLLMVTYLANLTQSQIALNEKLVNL

| Compound | log2 ratio of Biotin-Ahx-Ub-VS probe labelling |
| --- | --- |
| CC(NC(=O)CCl)c1csc(-c2ccccc2)n1.Cl (stereo not given) | -0.0347 |
| CCN(C(=O)CCl)C1CCCCC1 | -0.141 |
| CN(C)C(=O)c1ccc(NC(=O)CCl)cc1 | 0.168 |
| NC(=O)C1CCCN(C(=O)CCl)C1 (stereo not given) | -0.000958 |
| Cc1cccc(N(CCC#N)C(=O)CCl)c1C | -0.0896 |
| CC(NC(=O)CCl)c1cc2n(n1)CCCC2.Cl (stereo not given) | -0.359 |
| O=C(CCl)NCc1cccc(N2CCCC2=O)c1 | 0.179 |
| N#Cc1ccccc1N1CCN(C(=O)CCl)CC1 | -0.123 |
| Cl.Cn1nc2c(c1CNC(=O)CCl)CCCC2 | -0.323 |
| Cc1ccc(C(=O)NCCNC(=O)CCl)cc1 | -0.13 |
| Cc1nc(-c2cccc(NC(=O)CCl)c2)cs1 | -0.303 |
| Cl.O=C(CCl)N1CCc2ncncc2C1 | -0.328 |
| CC(NC(=O)CCl)c1cccc2ccccc12 (stereo not given) | -0.0141 |
| Cc1ccc(N(C(=O)CCl)C2C=CS(=O)(=O)C2)cc1 (stereo not given) | -0.128 |
| Cc1cccnc1NC(=O)C1CCN(C(=O)CCl)CC1.Cl | -0.244 |
| O=C(CCl)N(C1=CCCCC1)C1CC1 | -0.311 |
| O=C(CCl)N1CCN(C(=O)Nc2ccccc2)CC1 | 0.181 |
| CC(NC(=O)CCl)c1noc(Cc2ccccc2)n1 (stereo not given) | -0.25 |

| Compound | log2 ratio of Biotin-Ahx-Ub-VS probe labelling |
| --- | --- |
| Cc1cccn2cc(CCNC(=O)CCl)nc12.Cl | -0.323 |
| Cl.O=C(CCl)NC1(c2ncccn2)CCC1 | -0.137 |
| O=C(CCl)N1CCCC2CCCCC21 (stereo not given) | -0.196 |
| O=C(CCl)N1CCC(OCc2ccccc2F)CC1 | -0.319 |
| O=C(CCl)N(Cc1ccsc1)C1CC1 | -0.0964 |
| O=C(CCl)N1CC2(CCOCC2)C1 | 0.0073 |
| CN(C)C(=O)c1ccc(CNC(=O)CCl)cc1 | 0.137 |
| CNC(=O)Cn1cc(NC(=O)CCl)cn1 | -0.308 |
| O=C(CCl)N1CCC[C@@H]1c1ccon1 | -0.585 |
| CN1C(=O)c2ccc(NC(=O)CCl)cc2C1=O | -0.166 |
| Cl.Cn1nccc1C(NC(=O)CCl)c1ccccc1 (stereo not given) | -0.145 |
| O=C(CCl)NCC1(c2ccccc2)CC1 | -0.053 |
| Cc1n[nH]c(=O)c2c(NC(=O)CCl)oc(C)c12 | 0.173 |
| CC(NC(=O)CCl)c1ccc2[nH]ncc2c1 (stereo not given) | -0.607 |
| Cc1ccc2nnc(CNC(=O)CCl)n2c1 | -0.17 |
| O=C(CCl)Nc1cc(Cl)ccc1C(=O)O | -0.053 |
| O=C(CCl)Nc1ccc(Cl)c(F)c1 | -0.0742 |
